PubChem BioAssay (NCATS)
Records with an inconclusive call do not appear. Calls of active or inactive are those of the source. Calls come from the whole dose curve; as a rule, active = well fitted inhibition curve with a large enough effect; inconclusive = small, poorly fitted or top-dose-only effect; inactive = no such curve, though single readings can be large or run the other way.

Target: Cytochrome P450 1A2 (Homo sapiens) (UniProt P05177)
Assay: qHTS for inhibitors of CYPIA2 against the NCATS DSHEA and TCM libraries (AID 1919976);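 for activity change, negative = inhibition: light from luciferin formed by CYP1A2 from a pro-luciferin substrate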
Settings: recombinant CYP1A2 enzyme activity, luminescence; series mostly up to 37 µM; activity change, negative = inhibition: at the top concentration
Source text: Assay Development and Screening Technology Laboratory (ADST)
National Center for Advancing Translational Sciences (NCATS), Rockville, MD
National Institute of Health (NIH), Bethesda, Maryland
Dietary Supplements and Natural Products have minor oversight of their safety and efficacy. We assembled a collection of Dietary Supplements and Natural Products (DSNP) as well as Traditional Chinese Medicinal (TCM) Plant extracts, which were screened against an in vitro panel of assays, including a liver cytochrome p450 enzyme panel, CAR/PXR signaling pathways, and P-gp transporter assays, to assess their activity. This pipeline facilitated the interrogation of Natural Product-Drug Interaction (NaPDI) through prominent metabolizing pathways. In addition, we compared the activity profiles of the DSNP/TCM substances with those of an approved drug collection. Many of the approved drugs have well-annotated mechanisms of action (MOA) while the MOAs for most of the DSNP and TCM samples remain unknown. Based on the premise that compounds with similar activity profiles tend to share similar targets or MOA, we clustered the library activity profiles to identify overlap with the NCATS Pharmaceutical Collection to predict the MOAs of the DSNP/TCM substances. Overall, we highlight four significant bioactivity profiles (measured by p-values) as examples of this prediction. To assess broad cytotoxicity, we employed screening against a HepG2 cell line. In addition, transporter-mediated drug interactions are utilized in the characterization of DDIs using a P-glycoprotein (P-gp) assays. To profile potential P-gp activity, a differential cell viability was measured against two cell lines: a parental KB-3-1 human cervical adenocarcinoma cell line and the drug-resistant subline KB-8-5-11 that overexpresses P-gp.
To this end, we profiled both collections for potential CAR and/or PXR activity, employing a previously published 1536-well qHTS assay.
[1] Lee TD, et al. A High-Throughput Screen of a Library of Therapeutics Identifies Cytotoxic Substrates of P-glycoprotein. Mol Pharmacol. Nov 2019;96(5):629-640. doi:10.1124/mol.119.115964
PROTOCOL TABLE (as described by Inglese J, Shamu CE and Guy RK. 2007)
SEQUENCE No. (e.g., 1, 2, 3, etc.); […] (e.g., Cells, Incubation, Reagent, etc.); VALUE; DESCRIPTION.
1; Reagent; 2 uL; cytochrome P450 enzyme and luciferin substrate or buffer only, white solid-bottom Greiner plate.
2; Compounds and control; 16 nL; Kalypsis pintool (Wako USA) equipped with a 1536-well pin head to transfer to the assay plates.
3; Incubation; 15 min; room temperature.
4; Reagent; 2 uL; nicotinamide adenine dinucleotide phosphate (NADPH).
5; Incubation; 30 - 45 min; room temperature in the dark.
6; Reagent; 4 uL; P450-Glo assay detection reagent.
7; Centrifuge; 1000 RPM; 15 seconds.
8; Incubation; 30 min; room temperature.
9; Read; Luminescence; ViewLux plate reader.
NOTES (numbers refer to Sequence numbers above)
1. A 2 uL mixture of corresponding enzymes and luciferin substrate (final concentrations CYP enzyme-specific and pro-luciferin substrate-specific) or minus-enzyme (assay buffer conditions supplied by the manufacturer for respective enzyme isoform; typically, 100 mM KPO4) and luciferin substrate were dispensed using a BioRAPTR FRD (Beckman Coulter, Brea, CA) into columns of a 1536-well white solid-bottom medium binding plate (Greiner Bio-One, Monroe, NC). Five isoforms of cytochrome P450 were used (CYP1A2, CYP2C9, CYP2C19, CYP2D6, and CYP3A4).
2. […] Intraplate controls furafylline (CYP1A2), sulfaphenazole (CYP2C9), ketoconazole (CYP2C19), quinidine (CYP2D6), and ketoconazole (CYP3A4) were used correspondingly.
3. Assay plates were incubated at room temperature for 15 min.
4-5. […]
% is set by controls: 0 for no effect and ±100 for the full control effect; potency is the fitted concentration of half-maximal effect.

Sequence of Cytochrome P450 1A2 (Homo sapiens) (P05177 whole entry, looked up): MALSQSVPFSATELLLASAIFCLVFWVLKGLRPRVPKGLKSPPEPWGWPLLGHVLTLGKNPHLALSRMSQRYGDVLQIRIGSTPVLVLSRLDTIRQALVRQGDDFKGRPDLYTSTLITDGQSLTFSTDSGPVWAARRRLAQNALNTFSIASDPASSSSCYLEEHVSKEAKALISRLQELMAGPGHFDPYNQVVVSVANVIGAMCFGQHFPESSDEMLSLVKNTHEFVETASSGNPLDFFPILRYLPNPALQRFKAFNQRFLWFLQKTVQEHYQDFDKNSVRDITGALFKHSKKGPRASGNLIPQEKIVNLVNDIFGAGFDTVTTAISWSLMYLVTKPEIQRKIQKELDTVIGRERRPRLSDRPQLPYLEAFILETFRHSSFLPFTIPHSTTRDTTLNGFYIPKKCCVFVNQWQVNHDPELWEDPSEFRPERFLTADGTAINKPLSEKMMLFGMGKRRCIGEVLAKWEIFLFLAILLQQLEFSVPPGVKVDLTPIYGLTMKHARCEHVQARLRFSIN

Compound | Potency | activity change, negative = inhibition
C=C(C)[C@@H]1CCC(C)=C[C@H]1c1c(O)cc(CCCCC)cc1O | 11.2 µM (active) | –
COc1cc2c(cc1O)C[C@H]1c3c(cc(OC)c(O)c3-2)CCN1C | 10 µM (active) | –
N#CC(O[C@@H]1O[C@H](CO[C@@H]2O[C@H](CO)[C@@H](O)[C@H](O)[C@H]2O)[C@@H](O)[C@H](O)[C@H]1O)c1ccccc1 (stereo partly drawn) | – | -11.2% (inactive)
COC1=C[C@@]23CCN(C)[C@H](Cc4ccc(OC)c(O)c42)C3=CC1=O | – | -17.3% (inactive)
CC[C@@H]1CN2CC[C@]3(C(=O)Nc4ccccc43)[C@@H]2C[C@@H]1/C(=C\OC)C(=O)OC | – | 6.82% (inactive)
COC(=O)C1=CO[C@@H](C)[C@@H]2CN3CC[C@@]4(C(=O)Nc5ccccc54)[C@@H]3CC12 (stereo partly drawn) | – | 11.1% (inactive)
C=CCc1ccc2c(c1)OCO2 | 15.8 µM (active) | –
O=S(=O)(O)O | 35.5 µM (active) | –
COc1cc2c(cc1O)CC1c3c(cc(O)c(OC)c3-2)CCN1C (stereo not drawn) | 3.98 µM (active) | –
COc1cc2c(cc1O)CC1NCCc3cc(OC)c(OC)c-2c31 (stereo not drawn) | 15.8 µM (active) | –
C=C[C@H]1CN2CC[C@@]3(C(=O)Nc4ccccc43)[C@@H]2C[C@@H]1/C(=C\OC)C(=O)OC | – | 2.3% (inactive)
COC1=CC(=O)O[C@@H](/C=C/c2ccc3c(c2)OCO3)C1 | 11.2 µM (active) | –
CCCCCCCCCCCCCCCCCCCC(=O)O | 22.4 µM (active) | –
